# Reference: PubChem BioAssay
# “And” between values parts separate entries of the source, which are not always exact repeats. Equal values may be shown once. The source made the active and inactive calls.
# What was measured:
# [1] = test system: Plasmodium falciparum Sir2 (PF13_0152, Sir2A); assay: pfSir2 binders on small-molecule microarrays, primary screen, biochemical, small-molecule microarray, 635 nm fluorescence (AID 1098); conditions: small-molecule microarray binding, fluorescence 635 nm; higher = more signal;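 note: score merges spot fluorescence intensity with its signal-to-noise ratio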
# [2] = small-molecule microarray binders of probe aDKK1, primary screen, biochemical, biotinylated probe, 635/667 nm fluorescence (AID 1099); conditions: higher = more signal;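 note: score merges 667nm spot fluorescence with signal to noise across triplicate slides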
# [3] = small-molecule microarray binders of probe aCHRDL2, primary screen, biochemical, biotinylated probe, 635/667 nm fluorescence (AID 1100); conditions: higher = more signal
# [4] = splicing luciferase reporter signal modulators, primary screen, spliceosome inhibition project, cell-based, HEK293, splice +/- reporter (AID 1101); conditions: luminescence, 24 h, higher = more signal, called active from +8 up or from −8 down;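 note: HEK293 cells carrying a splicing-competent luciferase reporter gene; test concentration not given here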
# [5] = target: Fibroblast growth factor 10 (Homo sapiens) (UniProt O15520); assay: FGF10 binders on small-molecule microarrays, primary screen, biochemical, small-molecule microarray, 635 nm fluorescence (AID 1102); conditions: FGF10 binding, fluorescence 635 nm, higher = more signal
# Chain of Fibroblast growth factor 10 (Homo sapiens) (O15520 whole entry, looked up): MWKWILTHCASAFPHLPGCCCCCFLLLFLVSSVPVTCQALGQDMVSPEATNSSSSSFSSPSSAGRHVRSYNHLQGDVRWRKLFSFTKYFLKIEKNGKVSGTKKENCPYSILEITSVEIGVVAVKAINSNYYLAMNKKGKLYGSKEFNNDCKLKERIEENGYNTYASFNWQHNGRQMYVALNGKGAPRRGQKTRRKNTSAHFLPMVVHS
# [6] = test system: glycogen synthase kinase-3 (GSK3A per assay name; protocol says GSK3B); assay: GSK3 binders on small-molecule microarrays, primary screen, biochemical, small-molecule microarray, 635 nm fluorescence, GSK3A (AID 1103); conditions: small-molecule microarray binding, fluorescence 635 nm; higher = more signal; note: the record names both GSK3A and GSK3B
# [7] = target: Epidermal growth factor receptor (Homo sapiens) (UniProt P00533); assay: EGFR binders on small-molecule microarrays, primary screen, biochemical, small-molecule microarray, 635 nm fluorescence (AID 1104); conditions: EGFR binding, higher = more signal;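 note: score merges 667 nm emission intensity with spot signal to noise over triplicate slides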
# Chain of Epidermal growth factor receptor (Homo sapiens) (P00533 whole entry, looked up): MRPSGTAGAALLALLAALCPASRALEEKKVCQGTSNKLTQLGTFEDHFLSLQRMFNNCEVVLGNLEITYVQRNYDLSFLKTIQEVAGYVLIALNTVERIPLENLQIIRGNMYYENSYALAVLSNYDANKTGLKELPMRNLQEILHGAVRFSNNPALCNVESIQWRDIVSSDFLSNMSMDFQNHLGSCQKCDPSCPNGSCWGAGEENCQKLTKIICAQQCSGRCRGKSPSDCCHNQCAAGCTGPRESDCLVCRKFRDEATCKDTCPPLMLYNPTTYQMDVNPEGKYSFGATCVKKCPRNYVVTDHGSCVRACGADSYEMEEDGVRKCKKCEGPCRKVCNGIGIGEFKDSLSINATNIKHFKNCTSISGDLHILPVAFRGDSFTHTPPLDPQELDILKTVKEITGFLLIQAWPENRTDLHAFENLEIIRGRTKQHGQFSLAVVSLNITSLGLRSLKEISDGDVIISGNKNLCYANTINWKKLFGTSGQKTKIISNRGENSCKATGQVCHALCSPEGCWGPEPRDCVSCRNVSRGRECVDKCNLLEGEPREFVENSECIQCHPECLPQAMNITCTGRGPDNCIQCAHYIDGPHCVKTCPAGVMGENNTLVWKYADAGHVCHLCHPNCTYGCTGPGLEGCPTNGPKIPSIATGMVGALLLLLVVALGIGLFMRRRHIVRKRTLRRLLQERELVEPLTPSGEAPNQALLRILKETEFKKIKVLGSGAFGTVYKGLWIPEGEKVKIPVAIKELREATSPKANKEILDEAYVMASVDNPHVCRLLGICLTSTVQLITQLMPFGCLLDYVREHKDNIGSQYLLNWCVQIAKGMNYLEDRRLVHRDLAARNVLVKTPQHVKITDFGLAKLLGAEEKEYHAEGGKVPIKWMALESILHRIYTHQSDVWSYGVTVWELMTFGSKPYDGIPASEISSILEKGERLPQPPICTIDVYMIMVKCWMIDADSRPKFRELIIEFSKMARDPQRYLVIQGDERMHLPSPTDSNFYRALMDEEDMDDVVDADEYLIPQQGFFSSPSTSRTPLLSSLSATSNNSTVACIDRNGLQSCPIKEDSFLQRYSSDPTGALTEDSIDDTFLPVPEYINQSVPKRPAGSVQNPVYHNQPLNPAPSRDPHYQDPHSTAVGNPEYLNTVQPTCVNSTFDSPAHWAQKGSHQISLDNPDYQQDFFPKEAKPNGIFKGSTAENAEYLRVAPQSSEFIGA
# [8] = target: Follistatin-related protein 3 (Homo sapiens) (UniProt O95633); assay: FSTL3 binders on small-molecule microarrays, primary screen, biochemical, small-molecule microarray, 635 nm fluorescence (AID 1105); conditions: FSTL3 binding, higher = more signal;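 note: score merges emission near 667 nm and signal to noise per printed spot across three slides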
# Chain of Follistatin-related protein 3 (Homo sapiens) (O95633 whole entry, looked up): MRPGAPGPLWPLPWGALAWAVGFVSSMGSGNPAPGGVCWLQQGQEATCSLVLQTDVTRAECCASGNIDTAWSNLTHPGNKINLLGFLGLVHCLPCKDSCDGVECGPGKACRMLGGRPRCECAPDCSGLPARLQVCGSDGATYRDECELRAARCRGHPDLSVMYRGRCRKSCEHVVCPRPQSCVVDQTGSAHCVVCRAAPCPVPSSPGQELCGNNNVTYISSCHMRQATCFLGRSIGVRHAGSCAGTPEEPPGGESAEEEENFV
# [9] = target: Dickkopf-related protein 1 (Homo sapiens) (UniProt O94907); assay: DKK1 binders on small-molecule microarrays, primary screen, biochemical, small-molecule microarray, 635 nm fluorescence scan (AID 1106); conditions: DKK1 binding, higher = more signal;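 note: score merges emission near 667 nm with signal to noise over three replicate slides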
# Chain of Dickkopf-related protein 1 (Homo sapiens) (O94907 whole entry, looked up): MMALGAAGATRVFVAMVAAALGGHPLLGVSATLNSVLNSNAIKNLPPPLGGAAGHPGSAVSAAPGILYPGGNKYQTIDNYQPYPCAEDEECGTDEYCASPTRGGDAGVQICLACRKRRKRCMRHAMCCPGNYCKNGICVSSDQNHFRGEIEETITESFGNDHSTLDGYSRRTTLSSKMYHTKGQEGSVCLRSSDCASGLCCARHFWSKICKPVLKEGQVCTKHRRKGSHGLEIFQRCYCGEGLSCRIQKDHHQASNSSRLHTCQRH
# [10] = test system: Inhibin beta A chain (activin A); assay: INHBA (activin A) binders on microarrays, primary screen, biochemical, small-molecule microarray, 635 nm fluorescence scan (AID 1107); conditions: small-molecule microarray binding, higher = more signal;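 note: mouse activin A protein probed at 4.33 µg/mL on printed slides; score merges bound-protein fluorescence near 667 nm with spot signal-to-noise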
# [11] = test system: Human papillomavirus type 1a protein E7 (residues 44-93); assay: HPV1a E7 fragment binders on microarrays, primary screen, biochemical, small-molecule microarray, residues 44-93, 635 nm fluorescence (AID 1108); conditions: small-molecule microarray binding, fluorescence 635 nm; higher = more signal;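 note: E7 fragment applied at 1 µg/mL in TBST for 1 h at 4 C; score combines spot fluorescence with its signal to noise ratio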
# [12] = modulators of HCV replicon luciferase signal, primary screen, HCV replication inhibitor project, Huh7 cells, luciferase reporter (AID 1109); conditions: 48 h, higher = more signal;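 note: huh7 hepatoma cells harbouring a luciferase neomycin HCV replicon reporter; luciferase luminescence as measure of HCV replicon replication; test concentration not given here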
# [13] = target: Left-right determination factor 2 (Homo sapiens) (UniProt O00292); assay: LEFTY2 binders on small-molecule microarrays, primary screen, biochemical, small-molecule microarray, 635 nm fluorescence scan (AID 1110); conditions: LEFTY2 binding, higher = more signal
# Chain of Left-right determination factor 2 (Homo sapiens) (O00292 whole entry, looked up): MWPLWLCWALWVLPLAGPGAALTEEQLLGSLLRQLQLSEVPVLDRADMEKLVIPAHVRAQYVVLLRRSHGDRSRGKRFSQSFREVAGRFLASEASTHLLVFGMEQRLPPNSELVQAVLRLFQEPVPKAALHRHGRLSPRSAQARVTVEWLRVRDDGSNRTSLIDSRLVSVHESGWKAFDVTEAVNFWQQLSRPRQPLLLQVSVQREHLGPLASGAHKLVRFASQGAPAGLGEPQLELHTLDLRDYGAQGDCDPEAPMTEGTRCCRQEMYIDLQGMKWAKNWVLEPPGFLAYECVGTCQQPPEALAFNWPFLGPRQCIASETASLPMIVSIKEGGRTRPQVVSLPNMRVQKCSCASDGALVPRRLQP
# [14] = target: Calmodulin-1 (Homo sapiens) (UniProt P0DP23); assay: CALM1 binders on microarrays, EGTA buffer, profiling panel, biochemical, small-molecule microarray, Cy5-labelled CALM1 (AID 1111); conditions: Cy5-CALM1 binding fluorescence, higher = more signal;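 note: labelled calmodulin applied in Tris saline Tween buffer holding calcium plus EGTA and DTT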
# [15] = target: Calmodulin-1 (Homo sapiens) (UniProt P0DP23); assay: calcium-bound CALM1 binders on microarrays, profiling panel, artefact control for SMM control-protein annotation, biochemical, small-molecule microarray, Cy5-labelled CALM1, plus calcium (AID 1112); conditions: Cy5-CALM1 binding fluorescence, higher = more signal;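 note: score merges spot fluorescence with signal to noise from triplicate slides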
# [16] = small-molecule microarray binders of probe aWnt5a, primary screen, biochemical, biotinylated probe, 635/667 nm fluorescence (AID 1113); conditions: higher = more signal;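 note: score merges 667 nm fluorescence intensity with signal-to-noise per printed feature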
# [17] = small-molecule microarray binders of probe aShh, primary screen, biochemical, biotinylated probe, 635/667 nm fluorescence (AID 1114); conditions: higher = more signal;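 note: probe is biotin-labelled aShh protein from a stem cell growth factor screen; measures binding of labelled protein to compounds printed on the slide; score merges feature fluorescence at 667 nm with signal-to-noise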
# [18] = small-molecule microarray binders of probe aNog, primary screen, biochemical, biotinylated probe, 635/667 nm fluorescence (AID 1115); conditions: higher = more signal;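 note: probe is biotinylated aNog protein used at 0.15 µg/mL for 1 h at 4 C; z-score combines 667 nm fluorescence of each spot with its signal to noise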
# [19] = target: Torsin-1A-interacting protein 1 (Homo sapiens) (UniProt Q5JTV8); assay: LAP1 binders from COS7 cell lysate, primary screen, small-molecule microarray, 635/667 nm fluorescence (AID 1116); conditions: COS7-hLAP1 lysate binding, 635 nm fluorescence, higher = more signal
# Chain of Torsin-1A-interacting protein 1 (Homo sapiens) (Q5JTV8 whole entry, looked up): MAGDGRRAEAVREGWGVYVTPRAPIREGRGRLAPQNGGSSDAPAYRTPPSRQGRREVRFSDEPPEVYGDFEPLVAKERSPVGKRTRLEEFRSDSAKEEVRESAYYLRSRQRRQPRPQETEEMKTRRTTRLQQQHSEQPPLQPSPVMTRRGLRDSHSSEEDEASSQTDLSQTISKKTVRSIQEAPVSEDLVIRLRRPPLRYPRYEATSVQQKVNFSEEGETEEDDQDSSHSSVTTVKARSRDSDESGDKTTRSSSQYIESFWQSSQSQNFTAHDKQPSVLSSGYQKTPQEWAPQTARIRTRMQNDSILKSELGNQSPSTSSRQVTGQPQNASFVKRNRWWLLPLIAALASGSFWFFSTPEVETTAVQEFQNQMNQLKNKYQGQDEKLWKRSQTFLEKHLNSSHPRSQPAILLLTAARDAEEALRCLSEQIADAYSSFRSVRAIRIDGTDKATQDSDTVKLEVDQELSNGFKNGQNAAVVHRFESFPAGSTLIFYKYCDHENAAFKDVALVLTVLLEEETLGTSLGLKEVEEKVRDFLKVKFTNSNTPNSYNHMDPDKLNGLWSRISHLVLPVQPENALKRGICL
# [20] = target: Alpha-bungarotoxin (Bungarus multicinctus) (UniProt P60615); assay: alpha-bungarotoxin binders on microarray, profiling panel, artefact control for SMM control protein annotation, biochemical, small-molecule microarray, Alexa647 label, 635/667 nm fluorescence (AID 1117); conditions: alpha-BTX-A647 binding fluorescence, higher = more signal
# Chain of Alpha-bungarotoxin (Bungarus multicinctus) (P60615 whole entry, looked up): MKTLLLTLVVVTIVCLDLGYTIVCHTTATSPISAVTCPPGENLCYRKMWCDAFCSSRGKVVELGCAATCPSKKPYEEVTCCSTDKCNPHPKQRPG
SMILES,composite z-score [1],composite z-score [2],composite z-score [3],z-score [4],composite z-score [5],composite z-score [6],composite z-score [7],composite z-score [8],composite z-score [9],composite z-score [10],composite z-score [11],z-score [12],composite z-score [13],composite z-score [14],composite z-score [15],composite z-score [16],composite z-score [17],composite z-score [18],composite z-score [19],composite z-score [20]
C#CCN1C(/C=C/c2ccccc2)C(=O)OC[C@H]1c1ccccc1 (stereo not given in full),0.025 and 1.16,-0.23 and -0.207,-0.688 and -0.55,-2.64 (inactive) and -0.366 (inactive),0.33 and 0.0389,0.658 and 0.0786,0.62 and 0.18,0.755 and 0.747,0.69 and 0.375,0.902 and 0.0774,0.267 and 0.514,-1 and -2.09,0.673 and 0.247,-0.451 and -0.295,-0.545 and -0.383,-0.0033 and -0.0607,0.0328 and -0.138,-0.115 and -0.385,0.341 and -0.35,0.348 and -0.144
C=CCN(CCCC)C(=O)C(c1cccs1)N(C(=O)/C=C\C(=O)O)c1ccc(CCO)cc1 (stereo not given),-0.292 and 0.315,0.219 and -0.11,0.864 and 1.06,0.243 (inactive) and -0.284 (inactive),-1.34 and -1.59,-1.58 and -1.35,-1.11 and -2.45,-0.963 and -2.14,-1.99 and -4.28,-1.22 and -1.99,-0.541 and -0.68,-1.03 and 0.741,-2.24 and -2.46,-0.324 and -0.724,0.423 and 0.395,-0.13 and -0.262,-0.0904 and -0.276,-0.0621 and -0.0827,1.13 and -0.803,0.749 and -2.47
O=C1[C@H]2[C@H]3[C@H](O)[C@H](O)CC(=NOCc4ccccc4)[C@H]3CC[C@H]2C(=O)N1Cc1ccccc1,0.424,-0.276,-0.476,-2.42 (inactive),0.185,-0.601,0.486,0.606,0.737,-0.201,-0.424,-0.44,0.552,-0.0595,-0.477,-0.222,-0.0772,-0.182,0.197,-0.0806
CC(C)=NOC[C@@H](O)COCc1ccco1,1.21,-0.254,-0.0658,0.638 (inactive),-0.341,-1.15,-0.298,-0.628,0.421,0.912,-1.92,0.797,-0.168,-0.614,-0.142,-0.172,-0.138,-0.342,-0.2,-1.1
C=C[C@H](C)[C@@H](O)c1ccc(OCCO)cc1,1.19 and -0.0088,0.892 and -0.0695,0.689 and 0.639,-0.636 (inactive) and -0.215 (inactive),-1.09 and -0.675,-0.914 and -0.622,-1.51 and -0.966,-1.35 and -0.796,-1.05 and -0.262,-1.03 and -0.831,-1.92 and -0.467,0.15 and 0.616,-1.11 and -1.45,-0.827 and -0.366,0.717 and 0.1,-0.261 and -0.252,-0.289 and 0.0639,-0.194 and -0.381,-0.998 and 0.225,-1.12 and -0.0745
CO[C@H]1COC(=O)[C@H](C)NC(=O)CC=C[C@@H](C)[C@H](OC)COC(=O)CC=C[C@@H]1C,0.523,-0.785,-1.62,0.506 (inactive),0.504,1.04,1.49,1.45,1.62,1.68,-1.05,-0.885,0.955,-0.884,-0.822,-0.0944,-0.0337,-0.198,0.169,-0.0006
C[C@@H]1CC[C@H]2C(=O)O[C@H](CN=[N+]=[N-])CN2[C@H]1c1ccc(Br)cc1,-0.0157 and 0.121,0.117 and -0.31,-0.444 and -0.466,0.254 (inactive) and -0.0654 (inactive),0.152 and -0.213,-0.267 and -0.529,0.0267 and 0.0063,-0.237 and -0.547,0.342 and -0.127,0.746 and 0.78,-0.322 and -0.172,-0.0944 and 0.335,0.0584 and 0.213,-0.425 and -0.201,-0.306 and -0.544,-0.124,-0.174 and -0.0769,0.0078 and -0.196,-0.21 and 0.116,0.089 and 0.397
C=CCN(C(=O)C(c1cccs1)N(C(=O)/C=C\C(=O)O)c1ccc(CCO)cc1)C(C)(C)C (stereo not given),-0.202 and 0.938,-0.123 and 0.0381,0.274 and 1.05,-0.14 (inactive) and 0.253 (inactive),-0.99 and -2.19,-0.265 and -0.746,-1.41 and -1.91,-1.76 and -2.36,-2.48 and -2.7,-1.03 and -2.06,-1.51 and -0.35,-0.18 and 0.135,-3.2 and -3.93,0.295 and 0.0738,1.1 and 0.871,-0.148 and -0.27,-0.0035 and 0.568,1.1 and -0.0102,3.3 and 2.33,-0.263 and -1.06
C=CCN(CCCC)C(=O)C1N(CCOCCO)C(=O)C2C(C(=O)O)C3C=CC21O3 (stereo not given),1.46 and 0.591,-0.0203 and -0.336,1.02 and 0.53,0.391 (inactive) and 0.915 (inactive),-1.38 and -1.65,-1.47 and -1.21,-1.89 and -1.27,-1.5 and -2.25,-3.09 and -1.87,-3.45 and -2.19,-0.0707 and -0.913,0.367 and 0.91,-2.91 and -1.58,-0.794 and -0.296,-0.0435 and 0.108,-0.256 and -0.287,-0.138,-0.216 and -0.352,1.59 and -0.819,-1.59 and -0.552
COC(=O)C1=C(C)N(Cc2ccccc2)[C@]23O[C@](C(=O)OC)(C(=O)N2[C@@H]1c1ccccc1)[C@@H](c1ccccc1)[C@@H]3C(=O)c1ccccc1,-0.104 and 0.177,0.107 and 0.263,-0.0791 and -0.347,-1.55 (inactive) and -0.5 (inactive),0.0494 and 0.417,0.338 and -0.145,0.0596 and 0.511,0.208 and 0.524,0.217 and 0.967,-0.431 and 1.21,0.189 and -0.932,0.989 and 0.471,0.494 and 0.9,1.43 and -1.06,0.589 and -0.256,-0.0417 and -0.137,-0.276 and -0.16,-0.0315 and -0.226,0.296 and -0.228,0.932 and -0.0514
